# Reference: article PMC11006913
# Substitutions are numbered along the chain they refer to.
# Legend:
# Assay in all cases: PBM; 200 nM protein, PBS
# Details in all cases: dsDNA, one strand shown
# NKX2-5 [1] = biological target: NKX2-5 (Homo sapiens, UniProt P52952 125-210, R139K)
# PAX4 [2] = biological target: T1, PAX4 (Homo sapiens, UniProt O43316 9-242, R200K)
# T1 sequence: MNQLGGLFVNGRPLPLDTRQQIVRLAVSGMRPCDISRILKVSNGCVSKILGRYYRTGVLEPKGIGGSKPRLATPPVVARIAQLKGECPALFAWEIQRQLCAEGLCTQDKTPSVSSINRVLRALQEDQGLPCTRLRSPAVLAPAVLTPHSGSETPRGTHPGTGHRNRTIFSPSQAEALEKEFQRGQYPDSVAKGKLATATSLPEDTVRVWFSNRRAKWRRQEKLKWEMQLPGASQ
# PRRX1 [3] = biological target: PRRX1 (Homo sapiens, UniProt P54821 80-166, F113S)
# PAX4 [4] = biological target: T2, PAX4 (Homo sapiens, UniProt O43316 9-242)
# T2 sequence: T1 sequence with K192R
# MSX2 [5] = biological target: MSX2 (Homo sapiens, UniProt P35548 130-214, R199I)
# PAX4 [6] = biological target: T3, PAX4 (Homo sapiens, UniProt O43316 9-242, R200Q)
# T3 sequence: T1 sequence with K192Q
# PAX4 [7] = biological target: T4, PAX4 (Homo sapiens, UniProt O43316 9-242, F177V)
# T4 sequence: T1 sequence with F169V, K192R
# MSX2 [8] = biological target: MSX2 (Homo sapiens, UniProt P35548 130-214)
# PAX4 [9] = biological target: T5, PAX4 (Homo sapiens, UniProt O43316 9-242, F177Y)
# T5 sequence: T1 sequence with F169Y, K192R
# MSX2 [10] = biological target: MSX2 (Homo sapiens, UniProt P35548 130-214, F161Y)
# PAX4 [11] = biological target: T6, PAX4 (Homo sapiens, UniProt O43316 9-242, R227W)
# T6 sequence: T1 sequence with K192R, R219W
# PRRX1 [12] = biological target: PRRX1 (Homo sapiens, UniProt P54821 80-166)
# NKX2-5 [13] = biological target: NKX2-5 (Homo sapiens, UniProt P52952 125-210)
# HOXC10 [14] = biological target: HOXC10 (Homo sapiens, UniProt Q9NYD6 254-340)
# HOXC10 [15] = biological target: HOXC10 (Homo sapiens, UniProt Q9NYD6 254-340, K271E)
# SIX6 [16] = biological target: T7, SIX6 (Homo sapiens, UniProt O95475 114-200, L167I)
# T7 sequence: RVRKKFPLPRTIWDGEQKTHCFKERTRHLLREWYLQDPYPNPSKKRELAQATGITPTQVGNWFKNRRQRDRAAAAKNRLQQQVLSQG
# SIX6 [17] = biological target: T8, SIX6 (Homo sapiens, UniProt O95475 114-200, L143V)
# T8 sequence: T7 sequence with L30V, I54L
# SIX6 [18] = biological target: T9, SIX6 (Homo sapiens, UniProt O95475 114-200, H141N)
# T9 sequence: T7 sequence with H28N, I54L
# SIX6 [19] = biological target: T10, SIX6 (Homo sapiens, UniProt O95475 114-200, T165P)
# T10 sequence: T7 sequence with T52P, I54L
# SIX6 [20] = biological target: T11, SIX6 (Homo sapiens, UniProt O95475 114-200, L167M)
# T11 sequence: T7 sequence with I54M
# SIX6 [21] = biological target: T12, SIX6 (Homo sapiens, UniProt O95475 114-200, L143M)
# T12 sequence: T7 sequence with L30M, I54L
# SIX6 [22] = biological target: T13, SIX6 (Homo sapiens, UniProt O95475 114-200, L143I)
# T13 sequence: T7 sequence with L30I, I54L
# SIX6 [23] = biological target: T14, SIX6 (Homo sapiens, UniProt O95475 114-200, T165G)
# T14 sequence: T7 sequence with T52G, I54L
# SIX6 [24] = biological target: T15, SIX6 (Homo sapiens, UniProt O95475 114-200, T139Q)
# T15 sequence: T7 sequence with T26Q, I54L
# ALX3 [25] = biological target: ALX3 (Homo sapiens, UniProt O95076 139-225, N203Q)
# SIX6 [26] = biological target: T16, SIX6 (Homo sapiens, UniProt O95475 114-200, T165A)
# T16 sequence: T7 sequence with T52A, I54L
# SIX6 [27] = biological target: T17, SIX6 (Homo sapiens, UniProt O95475 114-200, L167V)
# T17 sequence: T7 sequence with I54V
# ALX3 [28] = biological target: ALX3 (Homo sapiens, UniProt O95076 139-225)
# SIX6 [29] = biological target: T18, SIX6 (Homo sapiens, UniProt O95475 114-200)
# T18 sequence: T7 sequence with I54L
# ALX3 [30] = biological target: ALX3 (Homo sapiens, UniProt O95076 139-225, L168Q)
# SIX6 [31] = biological target: T19, SIX6 (Homo sapiens, UniProt O95475 114-200, T165I)
# T19 sequence: T7 sequence with T52I, I54L
# ALX3 [32] = biological target: ALX3 (Homo sapiens, UniProt O95076 139-225, L168V)
# ALX3 [33] = biological target: ALX3 (Homo sapiens, UniProt O95076 139-225, N203S)
# Chain of ALX3 (Homo sapiens, UniProt O95076 139-225, N203S) (O95076 139-225 N203S): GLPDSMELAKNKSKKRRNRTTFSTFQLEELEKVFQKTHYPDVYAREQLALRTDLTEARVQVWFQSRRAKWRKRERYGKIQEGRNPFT
# Chain of NKX2-5 (Homo sapiens, UniProt P52952 125-210, R139K) (P52952 125-210 R139K): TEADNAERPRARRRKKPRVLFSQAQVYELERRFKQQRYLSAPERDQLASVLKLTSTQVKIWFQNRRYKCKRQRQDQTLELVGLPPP
# Chain of NKX2-5 (Homo sapiens, UniProt P52952 125-210) (P52952 125-210): as the sequence (P52952 125-210 R139K) above, with K15R counted along it
# Chain of PRRX1 (Homo sapiens, UniProt P54821 80-166, F113S) (P54821 80-166 F113S): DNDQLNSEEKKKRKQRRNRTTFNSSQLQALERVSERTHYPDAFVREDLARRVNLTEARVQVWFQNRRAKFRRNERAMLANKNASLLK
# Chain of PRRX1 (Homo sapiens, UniProt P54821 80-166) (P54821 80-166): as the sequence (P54821 80-166 F113S) above, with S34F counted along it
# Chain of ALX3 (Homo sapiens, UniProt O95076 139-225, N203Q) (O95076 139-225 N203Q): as the sequence (O95076 139-225 N203S) above, with S65Q counted along it
# Chain of ALX3 (Homo sapiens, UniProt O95076 139-225, L168V) (O95076 139-225 L168V): as the sequence (O95076 139-225 N203S) above, with L30V, S65N counted along it
# Chain of ALX3 (Homo sapiens, UniProt O95076 139-225, L168Q) (O95076 139-225 L168Q): as the sequence (O95076 139-225 N203S) above, with L30Q, S65N counted along it
# Chain of MSX2 (Homo sapiens, UniProt P35548 130-214) (P35548 130-214): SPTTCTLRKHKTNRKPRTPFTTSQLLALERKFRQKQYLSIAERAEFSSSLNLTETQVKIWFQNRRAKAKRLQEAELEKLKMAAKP
# Chain of ALX3 (Homo sapiens, UniProt O95076 139-225) (O95076 139-225): as the sequence (O95076 139-225 N203S) above, with S65N counted along it
# Chain of HOXC10 (Homo sapiens, UniProt Q9NYD6 254-340, K271E) (Q9NYD6 254-340 K271E): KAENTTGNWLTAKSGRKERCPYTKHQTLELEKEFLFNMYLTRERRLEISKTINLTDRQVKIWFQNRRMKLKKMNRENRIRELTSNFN
# Chain of MSX2 (Homo sapiens, UniProt P35548 130-214, F161Y) (P35548 130-214 F161Y): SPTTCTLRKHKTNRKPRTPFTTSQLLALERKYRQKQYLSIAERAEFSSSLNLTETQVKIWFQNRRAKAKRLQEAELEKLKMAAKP
# Chain of HOXC10 (Homo sapiens, UniProt Q9NYD6 254-340) (Q9NYD6 254-340): as the sequence (Q9NYD6 254-340 K271E) above, with E18K counted along it
# Chain of MSX2 (Homo sapiens, UniProt P35548 130-214, R199I) (P35548 130-214 R199I): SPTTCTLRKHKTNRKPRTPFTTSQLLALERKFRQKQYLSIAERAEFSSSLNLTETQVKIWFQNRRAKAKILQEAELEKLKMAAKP
sequence,measurement,setting,value
CCGCCTCC,binding signal,NKX2-5 [1],"8.96 upbm affinity estimate (log intensity, higher = more binding, comparable within an allelic series)"
same,binding signal,PAX4 [2],"9.24 upbm affinity estimate (log intensity, higher = more binding, comparable within an allelic series)"
same,binding signal,PRRX1 [3],"9.25 upbm affinity estimate (log intensity, higher = more binding, comparable within an allelic series)"
same,binding signal,PAX4 [4],"9.34 upbm affinity estimate (log intensity, higher = more binding, comparable within an allelic series)"
same,binding signal,MSX2 [5],"9.48 upbm affinity estimate (log intensity, higher = more binding, comparable within an allelic series)"
same,binding signal,PAX4 [6],"9.3 upbm affinity estimate (log intensity, higher = more binding, comparable within an allelic series)"
same,binding signal,PAX4 [7],"9.19 upbm affinity estimate (log intensity, higher = more binding, comparable within an allelic series)"
same,binding signal,MSX2 [8],"9.45 upbm affinity estimate (log intensity, higher = more binding, comparable within an allelic series)"
same,binding signal,PAX4 [9],"9.18 upbm affinity estimate (log intensity, higher = more binding, comparable within an allelic series)"
same,binding signal,MSX2 [10],"9.54 upbm affinity estimate (log intensity, higher = more binding, comparable within an allelic series)"
same,binding signal,PAX4 [11],"9.29 upbm affinity estimate (log intensity, higher = more binding, comparable within an allelic series)"
same,binding signal,PRRX1 [12],"9.06 upbm affinity estimate (log intensity, higher = more binding, comparable within an allelic series)"
same,binding signal,NKX2-5 [13],"9 upbm affinity estimate (log intensity, higher = more binding, comparable within an allelic series)"
CGCCTACC,binding signal,NKX2-5 [1],"8.86 upbm affinity estimate (log intensity, higher = more binding, comparable within an allelic series)"
same,binding signal,PRRX1 [3],"9.18 upbm affinity estimate (log intensity, higher = more binding, comparable within an allelic series)"
same,binding signal,PRRX1 [12],"8.83 upbm affinity estimate (log intensity, higher = more binding, comparable within an allelic series)"
same,binding signal,NKX2-5 [13],"8.84 upbm affinity estimate (log intensity, higher = more binding, comparable within an allelic series)"
ACACCGGG,binding signal,NKX2-5 [1],"8.93 upbm affinity estimate (log intensity, higher = more binding, comparable within an allelic series)"
same,binding signal,HOXC10 [14],"10.2 upbm affinity estimate (log intensity, higher = more binding, comparable within an allelic series)"
same,binding signal,HOXC10 [15],"10 upbm affinity estimate (log intensity, higher = more binding, comparable within an allelic series)"
same,binding signal,NKX2-5 [13],"8.94 upbm affinity estimate (log intensity, higher = more binding, comparable within an allelic series)"
CCCCTGCG,binding signal,NKX2-5 [1],"8.68 upbm affinity estimate (log intensity, higher = more binding, comparable within an allelic series)"
same,binding signal,SIX6 [16],"8.92 upbm affinity estimate (log intensity, higher = more binding, comparable within an allelic series)"
same,binding signal,SIX6 [17],"8.67 upbm affinity estimate (log intensity, higher = more binding, comparable within an allelic series)"
same,binding signal,SIX6 [18],"8.89 upbm affinity estimate (log intensity, higher = more binding, comparable within an allelic series)"
same,binding signal,SIX6 [19],"8.67 upbm affinity estimate (log intensity, higher = more binding, comparable within an allelic series)"
same,binding signal,SIX6 [20],"8.87 upbm affinity estimate (log intensity, higher = more binding, comparable within an allelic series)"
same,binding signal,SIX6 [21],"8.77 upbm affinity estimate (log intensity, higher = more binding, comparable within an allelic series)"
same,binding signal,SIX6 [22],"8.85 upbm affinity estimate (log intensity, higher = more binding, comparable within an allelic series)"
same,binding signal,SIX6 [23],"8.87 upbm affinity estimate (log intensity, higher = more binding, comparable within an allelic series)"
same,binding signal,SIX6 [24],"8.92 upbm affinity estimate (log intensity, higher = more binding, comparable within an allelic series)"
same,binding signal,ALX3 [25],"7.65 upbm affinity estimate (log intensity, higher = more binding, comparable within an allelic series)"
same,binding signal,SIX6 [26],"8.91 upbm affinity estimate (log intensity, higher = more binding, comparable within an allelic series)"
same,binding signal,SIX6 [27],"8.9 upbm affinity estimate (log intensity, higher = more binding, comparable within an allelic series)"
same,binding signal,ALX3 [28],"7.85 upbm affinity estimate (log intensity, higher = more binding, comparable within an allelic series)"
same,binding signal,SIX6 [29],"8.87 upbm affinity estimate (log intensity, higher = more binding, comparable within an allelic series)"
same,binding signal,ALX3 [30],"7.61 upbm affinity estimate (log intensity, higher = more binding, comparable within an allelic series)"
same,binding signal,SIX6 [31],"8.84 upbm affinity estimate (log intensity, higher = more binding, comparable within an allelic series)"
same,binding signal,ALX3 [32],"7.71 upbm affinity estimate (log intensity, higher = more binding, comparable within an allelic series)"
same,binding signal,ALX3 [33],"7.66 upbm affinity estimate (log intensity, higher = more binding, comparable within an allelic series)"
same,binding signal,NKX2-5 [13],"8.4 upbm affinity estimate (log intensity, higher = more binding, comparable within an allelic series)"
